# Screens: PubChem BioAssay, National Center for Advancing Translational Sciences (NCATS)
# Sampled rows, rich in hits. Any-hit rate of the full collection: about 4%.
# D1 potentiator: human D1 dopamine receptor positive modulation. P21728. HEK293 TREx D1 cells, calcium flux, dopamine EC20 potentiation. potentiation, % at 10 µM. hit rate 0.036% among 360,000. AID 504651; in the data active means potentiation above about 30%; further: 0% is about no effect
# Target sequence (P21728 whole entry, looked up): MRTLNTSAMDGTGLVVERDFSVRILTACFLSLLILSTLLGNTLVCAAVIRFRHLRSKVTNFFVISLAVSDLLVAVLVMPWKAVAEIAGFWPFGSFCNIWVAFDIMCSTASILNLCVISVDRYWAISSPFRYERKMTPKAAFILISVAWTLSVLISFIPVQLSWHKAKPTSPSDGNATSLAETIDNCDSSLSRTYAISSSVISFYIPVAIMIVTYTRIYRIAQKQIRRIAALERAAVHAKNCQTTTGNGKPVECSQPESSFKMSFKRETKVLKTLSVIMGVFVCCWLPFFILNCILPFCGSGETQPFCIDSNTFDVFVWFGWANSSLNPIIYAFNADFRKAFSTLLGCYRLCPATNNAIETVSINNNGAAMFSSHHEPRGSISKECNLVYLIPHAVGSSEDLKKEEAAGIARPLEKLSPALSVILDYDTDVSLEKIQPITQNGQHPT
# TRHR PAM: allosteric enhancers of human TRH receptor; P34981; TRHR cells, fluo-8 calcium fluorescence, EC20 TRH enhancement; enhancement, % at 2 µM; hit rate 0.66% among 360,000; AID 493056; in the data active means enhancement above about 30%; further: 0% is about no effect
#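 Enhancer read-out: after compound pinning and an initial kinetic agonist-mode read, an EC20 of TRH (10 nM final) was injected and fluo-8 calcium signal (Ex 480/Em 530) followed at 1 s/cycle for 100 cycles in TRHR-expressing cells.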
# GRP78 ERSR act: induces the endoplasmic reticulum stress response in human glioma cells; U87-MG GRP78 promoter luciferase reporter, 16 h; Potency, µM, for the others: top-dose activation, usual class: activators; hit rate 0.02% among 420,000; AID 602332; active means well fitted activation curve with a large enough effect; further: potency means the concentration at half of the fitted maximal effect; series mostly up to about 76 µM; % of control where 0% means no effect; nearly all actives have a fitted effect of over 35% in size
#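 ERSR induction read as luciferase luminescence (Bright-Glo, 10 min at room temperature) in stably transfected human U87-MG glioma cells exposed to compounds for 16 h, using GRP78 as sensor.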
# TRHR ag: activates the human TRH receptor | hit rate 0.18% among 360,000 | AID 493084 | TRHR cells, calcium flux fluo-8, FDSS agonist mode | activation, % at 2 µM | P34981; further: 0% is about no effect
#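 Read-out: compound-evoked intracellular calcium rise in TRHR cells, fluo-8 dye, kinetic FDSS fluorescence at 1 s/cycle following a 10-cycle baseline. Cells cultured overnight before dye loading (30 min–1.5 h, RT).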
# D1 antagonist: antagonists of human D1 dopamine receptor. P21728. HEK293 TREx D1 cells, calcium flux, dopamine EC80; stronger effect = lower value. activity change, negative = inhibition, % at 10 µM. hit rate 3.2% among 360,000. AID 504652; in the data active means activity change below about -30%; further: on the % scale 0 is the no-effect control and ±100 the full control effect
#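 Tetracycline-induced HEK293 T-REx cells with force-coupled D1 receptor were loaded with a no-wash calcium dye. Compound was added after a 10 s baseline and read kinetically for 180 s; EC80 dopamine was then added and calcium flux followed another 180 s.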
# D1 ag: agonists of human D1 dopamine receptor. P21728. HEK293 T-REx D1 cells, calcium flux, agonist mode. activation, % at 2 µM. hit rate 1% among 360,000. AID 504660; further: 0% is about no effect
#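 Tetracycline-induced HEK293 TREx D1 cells, force-coupled to calcium signalling, were dye-loaded with a no-wash calcium kit. Compound was pin-added after a 10 s baseline. Fluorescence was read kinetically at 1 cycle/s for 180 s, with calcium rises flagged as agonism.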
# * = called active by the depositor; · = no result shown; ! = a repeat was not active. Unless noted, no stated cut-off is given here; in the data, active means activation above about 30%; inactive means the rest.
SMILES,D1 potentiator,TRHR PAM,GRP78 ERSR act,TRHR ag,D1 antagonist,D1 ag
CCc1cc(=O)[nH]c(SCC(=O)NCc2ccc3c(c2)OCO3)n1,-1.2,8.3,-4.2%,0.1,-16.6,0.4
CNc1oc(Cc2ccccc2)nc1S(=O)(=O)c1ccccc1,-1.1,-4.6,-1.7%,-0.1,-29.6,-1.5
CCOc1ccc(CN2CCN(S(=O)(=O)c3ccc(Cl)cc3)CC2)cc1,2.2,5.8,-2.2%,0.2,2.9,-0.4
COC(=O)C(Cc1c[nH]c2ccccc12)NC(=O)COc1ccc(Cl)cc1Cl (configuration not stated),-0.5,-2.3,4.7%,-0.9,-32.2*,3.8
COc1ccc2c(c1)CCc1c(C(=O)Nc3c(C)nn(Cc4ccc(Cl)c(Cl)c4)c3C)noc1-2,0.8,12.2,-2.1%,-1.9,-4.0,18.7
Cc1ccc(C)c(N2CCN(c3nc4ccccc4c(=O)n3-c3ccc(Cl)cc3)CC2)c1,1.8,-4.3,-3.2%,0.9,-56.2*,0.6
O=C(Nc1ccc(OC(F)F)c(Cl)c1)Nc1ccc2c(c1)OCO2,-8.7,-3.6,-4.3%,2.0,-35.9*,17.2
Cc1ccc(NS(=O)(=O)c2ccc(OCC(=O)NCC3CCCO3)cc2)cc1 (configuration not stated),-4.2,-3.4,-1.6%,1.3,-37.6*,10.3
Cc1ccc(C(=O)NNC(=S)NC(=O)c2ccco2)cc1,-7.8,5.3,4.0%,10.9,-10.8,59.1*
CC1(c2cccc(Br)c2)NC(=O)N(CC(=O)NC2CCCCC2)C1=O (configuration not stated),-1.9,-0.6,-2.5%,-0.4,-33.6*,0.3
Cc1ccccc1Nc1nnc(SCC(=O)Nc2ccccc2[N+](=O)[O-])s1,11.3,-5.9,-3.1%,-1.1,3.4,1.4
O=C(O)C1OC(Oc2c(-c3ccc(O)c(O)c3)oc3cc(O)cc(O)c3c2=O)C(O)C(O)C1O (configuration not stated),-1.5,22.0,1.1%,0.4,6.4,1.1
O=C(Cc1cn2ccsc2n1)Nc1ccccn1,-1.6,-5.6,-0.9%,0.5,-14.8,2.2
CCCCNC(=O)c1cc2n(n1)CCCN(Cc1ccc(C)cc1)C2=O,0.4,-8.2,-0.2%,0.0,6.1,2.4
O=C(c1ccc(NC(=S)NCc2ccc(Cl)cc2)cc1)N1CCCCC1,0.0,4.8,1.5%,-2.1,-17.8,49.5*
CNC(=S)N1CCN(C(c2ccccc2)c2ccccc2)CC1,-6.3,5.9,-3.3%,-1.1,-2.0,-0.5
Cn1c(-c2ccc(Cl)nc2)nc2cc(Cl)ccc21,-8.3,10.3,2.8%,-0.3,-33.4*,0.7
O=C1CCCC(=O)N1c1ccc(N2CCN(c3ccccc3)CC2)c([N+](=O)[O-])c1,-6.7,9.6,-1.9%,0.5,-45.6*,4.5
CCOC(=O)c1cnn(-c2ccccc2)c1-n1cccc1C(=O)C(=O)Nc1ccc(F)cc1,-6.0,0.6,-5.0%,2.3,-85.1*,6.8
COC(=O)c1ccc(CN(c2ccc(OC)cc2)S(=O)(=O)c2ccccc2)cc1,·,·,-3.9%,·,·,·
COc1cc2c(cc1O)CCN(C(=O)c1ccco1)C2C (configuration not stated),9.8,8.3,-1.5%,0.6,-14.4,-1.1
C[N+](C)(CCCCCI)c1ccc(/C=C/c2nc3ccccc3s2)cc1,·,·,-7.7%,·,·,·
COC(=O)c1sccc1NC(=O)Nc1cccc([N+](=O)[O-])c1,-3.7,7.5,-1.2%,0.5,-38.1*,4.7
CCC(CO)Nc1ncnc2c1cnn2-c1ccc(Cl)cc1 (configuration not stated),-7.6,-5.8,-6.5%,0.4,-0.9,2.4
CCN(CC)C(=O)c1c(-c2ccccc2)oc2ccc(O)cc12,-2.6,4.5,-2.8%,0.5,-30.8*,0.7
SMILES,D1 potentiator,TRHR PAM,GRP78 ERSR act,TRHR ag,D1 antagonist,D1 ag
CNC(=S)N(C)/N=C1/C(=O)N(Cc2c(Cl)cccc2Cl)c2ccccc21,-3.6,-10.3,-3.7%,-1.5,-34.3*,6.1
O=S(=O)(c1ccccc1)N(CC(O)COc1ccccc1)c1ccccc1 (configuration not stated),-9.4,16.7,-3.4%,1.3,-30.8*,3.0
Cc1ccc(NC(=O)CCNS(=O)(=O)c2cccc3nonc23)cc1Cl,-7.9,-8.3,-1.1%,-0.5,-31.6*!,3.2
Nc1ccc(Oc2ccc3nc(-c4ccccc4)c(-c4ccccc4)nc3c2)cc1,2.6,15.1,-3.5%,0.0,1.8,1.1
Cc1cc(C(=O)CN2C(=O)NC(C)(c3cccc(Br)c3)C2=O)c(C)n1Cc1ccco1 (configuration not stated),3.6,19.9,-4.3%,0.3,-36.8*,2.0
CCOC(=O)C(=O)NNc1ccccc1C,2.6,-1.6,-4.6%,-0.3,-11.7,2.3
COc1ccc(-c2ccnc3[nH]n(-c4ccccc4)c(=O)c23)cc1,-3.5,-2.1,-2.9%,0.4,-3.5,3.6
Cc1[nH]c2ccccc2c1/C=N/NC(=O)c1cc(-c2ccncc2)nc2ccccc12,-17.1,-7.8,1.7%,0.0,-42.6*,1.4
CSc1cccc(NC(=O)N2CCN(C)CC2)c1,-1.4,36.5*,-3.0%,0.4,-1.9,2.2
O=C(O)/C=C/C(=O)N1CCN(c2cccc(Cl)c2)CC1,-19.9,6.9,-2.6%,-0.4,-40.8*,5.7
COC(c1ccccc1)c1nnc(CCC(=O)N(C)CCOc2ccccc2)o1 (configuration not stated),-2.4,-0.8,1.2%,0.2,1.3,0.0
Cc1ccsc1CCN1C(=O)N(c2ccccc2)C(=O)C1CC(=O)Nc1ccc(Cl)cc1 (configuration not stated),-4.8,0.2,0.7%,2.6,-35.7*,9.4
CCOC(=O)c1cc(-c2ccccc2)n(CC(=O)NCc2ccccc2)c1C,-2.5,-3.7,-0.1%,1.3,-20.5,7.2
O=C(NCc1ccc2c(c1)OCO2)c1ccc2snnc2c1,-7.8,-3.7,-0.1%,-0.3,-9.0,0.1
CCOc1ccccc1N1CCN(Cc2cccc(OC)c2OC)CC1,-7.0,-6.5,-4.6%,-0.3,3.5,8.5
COC(=O)C1=C(C)N(Cc2ccccc2)C(=NCC2CC2)N[C@H]1c1ccc(Br)cc1,-7.0,31.5*,·,4.9,-79.9*,15.4
CSCCC(NC(=O)c1ccccc1Cl)C(=O)NCCOc1ccccc1 (configuration not stated),2.4,-4.1,-4.8%,-0.4,-0.7,0.3
COc1ccc(S(=O)(=O)c2c(Nc3ccc(C)cc3)sc(C(=O)c3ccc4c(c3)OCO4)c2N)cc1,5.2,0.8,-1.1%,5.7,-37.8*,77.8*
NC(=O)c1ccc(Nc2ccc([N+](=O)[O-])cc2[N+](=O)[O-])cc1,14.6,-4.1,-2.5%,0.4,-12.3,3.2
